Test results published in ChEMBL document CHEMBL1961873, “Compounds: GSK PKIS; Assays: Nanosyn kinase panel” (2012).

How the values were obtained:
[1] = molecular target: T1, Inhibitor of nuclear factor kappa-B kinase subunit epsilon (Homo sapiens) (UniProt Q14164); conditions: at 1 µM;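 note: reported values are averaged percent inhibition figures against human IKKε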
T1 sequence (whole entry): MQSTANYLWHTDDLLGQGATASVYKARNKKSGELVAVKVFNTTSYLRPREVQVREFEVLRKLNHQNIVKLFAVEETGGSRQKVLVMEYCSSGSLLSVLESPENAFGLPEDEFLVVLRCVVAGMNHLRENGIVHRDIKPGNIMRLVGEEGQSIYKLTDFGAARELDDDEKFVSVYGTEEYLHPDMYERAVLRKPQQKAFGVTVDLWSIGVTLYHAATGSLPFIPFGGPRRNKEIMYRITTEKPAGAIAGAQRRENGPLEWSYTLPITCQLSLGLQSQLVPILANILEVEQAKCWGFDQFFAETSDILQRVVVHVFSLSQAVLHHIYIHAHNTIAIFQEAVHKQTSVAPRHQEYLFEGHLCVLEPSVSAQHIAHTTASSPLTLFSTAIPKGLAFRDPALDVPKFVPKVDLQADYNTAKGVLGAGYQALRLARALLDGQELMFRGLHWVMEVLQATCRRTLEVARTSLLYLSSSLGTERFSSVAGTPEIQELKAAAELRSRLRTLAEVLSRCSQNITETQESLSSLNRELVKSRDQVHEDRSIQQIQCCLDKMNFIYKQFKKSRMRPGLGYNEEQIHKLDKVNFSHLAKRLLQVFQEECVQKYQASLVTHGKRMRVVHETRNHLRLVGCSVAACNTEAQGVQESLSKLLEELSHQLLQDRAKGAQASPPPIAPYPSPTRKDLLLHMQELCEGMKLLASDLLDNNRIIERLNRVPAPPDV

[2] = molecular target: T2, Serine/threonine-protein kinase Nek1 (Homo sapiens) (UniProt Q96PY6); conditions: at 0.1 µM
T2 sequence (whole entry): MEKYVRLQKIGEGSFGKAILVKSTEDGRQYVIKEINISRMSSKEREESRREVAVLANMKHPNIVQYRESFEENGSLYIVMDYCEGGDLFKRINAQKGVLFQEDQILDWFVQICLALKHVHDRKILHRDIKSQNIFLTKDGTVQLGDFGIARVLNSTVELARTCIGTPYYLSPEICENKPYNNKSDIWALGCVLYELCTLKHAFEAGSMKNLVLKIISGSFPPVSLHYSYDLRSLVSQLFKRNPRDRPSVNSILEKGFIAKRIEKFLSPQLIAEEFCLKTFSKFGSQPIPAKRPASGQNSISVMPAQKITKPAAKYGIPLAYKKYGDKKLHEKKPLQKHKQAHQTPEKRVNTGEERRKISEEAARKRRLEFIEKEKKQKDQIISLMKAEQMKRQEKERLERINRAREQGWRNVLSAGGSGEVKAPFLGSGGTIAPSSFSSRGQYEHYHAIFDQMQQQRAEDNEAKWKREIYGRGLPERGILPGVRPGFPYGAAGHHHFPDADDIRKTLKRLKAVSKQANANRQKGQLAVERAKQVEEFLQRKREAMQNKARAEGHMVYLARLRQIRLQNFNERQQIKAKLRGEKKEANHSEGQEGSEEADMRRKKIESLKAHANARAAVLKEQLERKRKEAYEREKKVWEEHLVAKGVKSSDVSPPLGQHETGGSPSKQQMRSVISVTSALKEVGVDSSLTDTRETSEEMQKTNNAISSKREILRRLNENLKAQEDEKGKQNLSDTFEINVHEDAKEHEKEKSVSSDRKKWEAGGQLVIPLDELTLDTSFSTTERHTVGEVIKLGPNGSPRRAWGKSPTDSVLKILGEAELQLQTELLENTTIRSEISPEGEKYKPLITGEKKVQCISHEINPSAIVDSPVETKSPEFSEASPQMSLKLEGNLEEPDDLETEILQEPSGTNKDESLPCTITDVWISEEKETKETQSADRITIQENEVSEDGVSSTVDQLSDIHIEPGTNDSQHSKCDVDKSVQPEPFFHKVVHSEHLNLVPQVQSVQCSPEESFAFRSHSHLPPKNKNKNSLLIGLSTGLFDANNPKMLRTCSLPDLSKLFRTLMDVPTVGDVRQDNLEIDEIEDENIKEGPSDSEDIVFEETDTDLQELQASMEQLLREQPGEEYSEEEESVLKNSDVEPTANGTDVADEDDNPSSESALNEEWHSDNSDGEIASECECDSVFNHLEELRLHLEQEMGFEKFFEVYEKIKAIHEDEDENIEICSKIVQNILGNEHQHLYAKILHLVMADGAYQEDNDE

[3] = molecular target: T2, Serine/threonine-protein kinase Nek1 (Homo sapiens); conditions: at 1 µM
[4] = molecular target: T3, Serine/threonine-protein kinase Nek2 (Homo sapiens) (UniProt P51955); conditions: at 0.1 µM
T3 sequence (whole entry): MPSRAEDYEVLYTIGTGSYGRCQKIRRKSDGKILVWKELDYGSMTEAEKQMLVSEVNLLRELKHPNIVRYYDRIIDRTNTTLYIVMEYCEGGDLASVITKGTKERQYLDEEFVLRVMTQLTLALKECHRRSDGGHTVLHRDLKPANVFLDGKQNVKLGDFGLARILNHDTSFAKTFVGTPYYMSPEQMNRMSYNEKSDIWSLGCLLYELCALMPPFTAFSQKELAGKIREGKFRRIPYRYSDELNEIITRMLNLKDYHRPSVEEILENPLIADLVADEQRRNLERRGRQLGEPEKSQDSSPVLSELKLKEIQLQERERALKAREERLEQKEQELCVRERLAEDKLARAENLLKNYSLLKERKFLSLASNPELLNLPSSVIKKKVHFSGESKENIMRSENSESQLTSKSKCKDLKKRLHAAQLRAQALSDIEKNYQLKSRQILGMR

[5] = molecular target: T3, Serine/threonine-protein kinase Nek2 (Homo sapiens); conditions: at 1 µM
[6] = molecular target: Serine/threonine-protein kinase Nek6 (Homo sapiens) (UniProt Q9HC98); conditions: at 0.1 µM
Serine/threonine-protein kinase Nek6 (Homo sapiens), sequence (Q9HC98 whole entry): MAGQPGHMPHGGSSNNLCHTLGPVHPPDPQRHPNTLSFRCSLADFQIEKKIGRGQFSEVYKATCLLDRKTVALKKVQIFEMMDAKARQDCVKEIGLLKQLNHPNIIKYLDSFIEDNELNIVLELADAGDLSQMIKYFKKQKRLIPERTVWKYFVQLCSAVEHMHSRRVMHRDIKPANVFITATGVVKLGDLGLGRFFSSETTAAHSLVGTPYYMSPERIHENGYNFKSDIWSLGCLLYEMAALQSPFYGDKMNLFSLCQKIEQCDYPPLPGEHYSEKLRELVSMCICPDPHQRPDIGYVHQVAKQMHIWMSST

[7] = molecular target: Serine/threonine-protein kinase Nek6 (Homo sapiens) (UniProt Q9HC98); conditions: at 1 µM
[8] = molecular target: Serine/threonine-protein kinase Nek7 (Homo sapiens) (UniProt Q8TDX7); conditions: at 0.1 µM
Serine/threonine-protein kinase Nek7 (Homo sapiens), sequence (Q8TDX7 whole entry, looked up): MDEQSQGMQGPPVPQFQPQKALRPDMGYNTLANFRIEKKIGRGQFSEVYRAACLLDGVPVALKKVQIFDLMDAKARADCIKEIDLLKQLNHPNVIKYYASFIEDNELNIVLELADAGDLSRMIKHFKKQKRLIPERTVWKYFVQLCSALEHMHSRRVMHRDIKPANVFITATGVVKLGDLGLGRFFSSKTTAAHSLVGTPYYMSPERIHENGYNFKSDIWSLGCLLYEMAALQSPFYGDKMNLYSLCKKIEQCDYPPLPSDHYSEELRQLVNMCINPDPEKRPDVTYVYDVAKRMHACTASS

[9] = molecular target: Serine/threonine-protein kinase Nek7 (Homo sapiens) (UniProt Q8TDX7); conditions: at 1 µM
[10] = molecular target: T4, Serine/threonine-protein kinase Nek9 (Homo sapiens) (UniProt Q8TD19); conditions: at 0.1 µM
T4 sequence (whole entry): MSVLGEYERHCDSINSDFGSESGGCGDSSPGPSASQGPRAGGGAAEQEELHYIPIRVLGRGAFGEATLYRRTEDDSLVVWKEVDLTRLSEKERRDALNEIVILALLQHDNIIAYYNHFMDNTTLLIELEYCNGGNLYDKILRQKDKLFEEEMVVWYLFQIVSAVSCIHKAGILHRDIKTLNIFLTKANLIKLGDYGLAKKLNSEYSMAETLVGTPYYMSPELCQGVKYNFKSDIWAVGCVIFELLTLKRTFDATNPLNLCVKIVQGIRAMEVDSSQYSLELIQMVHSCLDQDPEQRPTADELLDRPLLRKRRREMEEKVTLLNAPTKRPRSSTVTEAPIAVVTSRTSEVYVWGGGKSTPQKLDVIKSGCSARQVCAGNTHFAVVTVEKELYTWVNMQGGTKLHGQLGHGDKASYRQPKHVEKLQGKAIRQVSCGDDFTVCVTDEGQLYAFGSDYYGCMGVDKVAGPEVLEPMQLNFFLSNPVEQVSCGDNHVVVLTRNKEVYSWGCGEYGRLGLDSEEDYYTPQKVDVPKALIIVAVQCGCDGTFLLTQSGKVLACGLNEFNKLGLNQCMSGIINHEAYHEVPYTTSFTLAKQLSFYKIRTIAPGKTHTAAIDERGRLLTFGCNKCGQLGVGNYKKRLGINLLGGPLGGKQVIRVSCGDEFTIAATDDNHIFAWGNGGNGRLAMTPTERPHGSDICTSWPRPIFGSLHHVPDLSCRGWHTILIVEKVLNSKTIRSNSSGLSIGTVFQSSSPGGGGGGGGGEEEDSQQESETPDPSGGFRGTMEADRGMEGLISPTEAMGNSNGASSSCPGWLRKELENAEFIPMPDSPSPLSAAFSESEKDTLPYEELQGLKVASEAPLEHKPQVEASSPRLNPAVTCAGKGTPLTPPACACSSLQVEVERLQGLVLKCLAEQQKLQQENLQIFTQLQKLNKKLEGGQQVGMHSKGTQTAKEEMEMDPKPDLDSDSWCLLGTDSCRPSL

[11] = molecular target: T4, Serine/threonine-protein kinase Nek9 (Homo sapiens); conditions: at 1 µM
[12] = molecular target: Serine/threonine-protein kinase PLK1 (Homo sapiens) (UniProt P53350); conditions: at 0.1 µM
Serine/threonine-protein kinase PLK1 (Homo sapiens), sequence (P53350 whole entry): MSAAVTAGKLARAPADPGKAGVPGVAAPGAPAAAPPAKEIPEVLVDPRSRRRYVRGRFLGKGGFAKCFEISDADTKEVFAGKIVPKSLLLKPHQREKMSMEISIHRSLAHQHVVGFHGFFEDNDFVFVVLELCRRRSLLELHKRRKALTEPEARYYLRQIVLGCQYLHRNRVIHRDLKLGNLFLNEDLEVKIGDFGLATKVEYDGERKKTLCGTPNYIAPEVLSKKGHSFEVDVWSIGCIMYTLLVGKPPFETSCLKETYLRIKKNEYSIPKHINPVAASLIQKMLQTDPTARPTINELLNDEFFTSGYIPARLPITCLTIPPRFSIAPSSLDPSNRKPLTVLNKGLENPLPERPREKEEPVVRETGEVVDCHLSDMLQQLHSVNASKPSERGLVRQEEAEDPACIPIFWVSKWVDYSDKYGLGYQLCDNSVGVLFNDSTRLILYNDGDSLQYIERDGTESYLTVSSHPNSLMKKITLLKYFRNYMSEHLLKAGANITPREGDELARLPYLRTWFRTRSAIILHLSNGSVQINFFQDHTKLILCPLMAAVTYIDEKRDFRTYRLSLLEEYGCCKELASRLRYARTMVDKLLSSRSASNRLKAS

[13] = molecular target: Serine/threonine-protein kinase PLK1 (Homo sapiens) (UniProt P53350); conditions: at 1 µM
[14] = molecular target: T5, Dual specificity protein kinase TTK (Homo sapiens) (UniProt P33981); conditions: at 0.1 µM
T5 sequence (whole entry): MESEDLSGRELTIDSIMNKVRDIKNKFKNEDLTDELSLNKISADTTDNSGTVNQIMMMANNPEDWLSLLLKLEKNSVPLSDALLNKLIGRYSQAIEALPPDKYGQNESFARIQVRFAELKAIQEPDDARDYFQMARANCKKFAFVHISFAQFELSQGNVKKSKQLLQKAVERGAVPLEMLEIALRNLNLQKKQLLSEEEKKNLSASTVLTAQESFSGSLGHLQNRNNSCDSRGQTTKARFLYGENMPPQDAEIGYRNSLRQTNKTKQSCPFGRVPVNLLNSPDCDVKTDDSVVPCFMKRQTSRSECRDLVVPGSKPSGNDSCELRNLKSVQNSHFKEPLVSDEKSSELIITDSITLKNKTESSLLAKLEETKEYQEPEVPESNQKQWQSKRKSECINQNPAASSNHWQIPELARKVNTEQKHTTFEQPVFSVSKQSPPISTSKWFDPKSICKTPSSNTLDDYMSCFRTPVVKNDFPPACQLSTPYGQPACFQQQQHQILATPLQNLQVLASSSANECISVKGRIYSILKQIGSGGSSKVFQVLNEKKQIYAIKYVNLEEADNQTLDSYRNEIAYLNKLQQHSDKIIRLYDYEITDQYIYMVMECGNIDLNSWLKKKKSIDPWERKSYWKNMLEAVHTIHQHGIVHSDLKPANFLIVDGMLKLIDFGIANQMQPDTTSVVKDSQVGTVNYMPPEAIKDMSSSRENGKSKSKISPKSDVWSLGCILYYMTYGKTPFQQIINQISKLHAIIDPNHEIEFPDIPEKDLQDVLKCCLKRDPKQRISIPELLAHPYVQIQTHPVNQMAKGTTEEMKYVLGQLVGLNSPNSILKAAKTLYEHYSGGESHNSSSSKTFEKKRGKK

[15] = system: T6, Receptor-type tyrosine-protein kinase FLT3 (Homo sapiens), P36888 [D835Y]; conditions: at 1 µM
T6 sequence (whole entry): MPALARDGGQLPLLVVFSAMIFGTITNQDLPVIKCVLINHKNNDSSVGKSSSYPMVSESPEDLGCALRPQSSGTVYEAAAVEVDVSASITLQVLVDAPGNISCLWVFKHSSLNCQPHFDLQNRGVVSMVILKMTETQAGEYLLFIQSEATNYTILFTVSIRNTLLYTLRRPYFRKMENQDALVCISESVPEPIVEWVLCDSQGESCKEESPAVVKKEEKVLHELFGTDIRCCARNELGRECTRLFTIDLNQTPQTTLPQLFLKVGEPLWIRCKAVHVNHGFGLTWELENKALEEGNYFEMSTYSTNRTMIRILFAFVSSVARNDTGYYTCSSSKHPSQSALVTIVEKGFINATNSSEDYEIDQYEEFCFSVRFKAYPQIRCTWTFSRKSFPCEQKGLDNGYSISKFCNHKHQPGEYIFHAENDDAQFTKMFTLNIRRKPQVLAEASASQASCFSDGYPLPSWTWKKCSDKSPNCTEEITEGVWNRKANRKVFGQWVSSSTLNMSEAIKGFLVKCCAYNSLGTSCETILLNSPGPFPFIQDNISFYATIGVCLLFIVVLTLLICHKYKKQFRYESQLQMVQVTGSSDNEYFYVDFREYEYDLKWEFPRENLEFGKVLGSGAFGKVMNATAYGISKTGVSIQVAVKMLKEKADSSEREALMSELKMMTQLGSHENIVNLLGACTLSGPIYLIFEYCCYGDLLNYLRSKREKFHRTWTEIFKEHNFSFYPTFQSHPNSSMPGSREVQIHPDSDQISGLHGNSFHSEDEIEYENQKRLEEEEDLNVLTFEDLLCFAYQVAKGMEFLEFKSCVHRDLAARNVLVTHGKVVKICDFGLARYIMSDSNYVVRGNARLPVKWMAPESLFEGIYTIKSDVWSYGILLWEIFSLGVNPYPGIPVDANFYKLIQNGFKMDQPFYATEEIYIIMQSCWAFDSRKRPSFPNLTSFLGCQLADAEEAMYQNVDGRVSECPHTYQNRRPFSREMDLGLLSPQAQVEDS

[16] = molecular target: Vascular endothelial growth factor receptor 3 (Homo sapiens) (UniProt P35916); conditions: at 0.1 µM
Vascular endothelial growth factor receptor 3 (Homo sapiens), sequence (P35916 whole entry): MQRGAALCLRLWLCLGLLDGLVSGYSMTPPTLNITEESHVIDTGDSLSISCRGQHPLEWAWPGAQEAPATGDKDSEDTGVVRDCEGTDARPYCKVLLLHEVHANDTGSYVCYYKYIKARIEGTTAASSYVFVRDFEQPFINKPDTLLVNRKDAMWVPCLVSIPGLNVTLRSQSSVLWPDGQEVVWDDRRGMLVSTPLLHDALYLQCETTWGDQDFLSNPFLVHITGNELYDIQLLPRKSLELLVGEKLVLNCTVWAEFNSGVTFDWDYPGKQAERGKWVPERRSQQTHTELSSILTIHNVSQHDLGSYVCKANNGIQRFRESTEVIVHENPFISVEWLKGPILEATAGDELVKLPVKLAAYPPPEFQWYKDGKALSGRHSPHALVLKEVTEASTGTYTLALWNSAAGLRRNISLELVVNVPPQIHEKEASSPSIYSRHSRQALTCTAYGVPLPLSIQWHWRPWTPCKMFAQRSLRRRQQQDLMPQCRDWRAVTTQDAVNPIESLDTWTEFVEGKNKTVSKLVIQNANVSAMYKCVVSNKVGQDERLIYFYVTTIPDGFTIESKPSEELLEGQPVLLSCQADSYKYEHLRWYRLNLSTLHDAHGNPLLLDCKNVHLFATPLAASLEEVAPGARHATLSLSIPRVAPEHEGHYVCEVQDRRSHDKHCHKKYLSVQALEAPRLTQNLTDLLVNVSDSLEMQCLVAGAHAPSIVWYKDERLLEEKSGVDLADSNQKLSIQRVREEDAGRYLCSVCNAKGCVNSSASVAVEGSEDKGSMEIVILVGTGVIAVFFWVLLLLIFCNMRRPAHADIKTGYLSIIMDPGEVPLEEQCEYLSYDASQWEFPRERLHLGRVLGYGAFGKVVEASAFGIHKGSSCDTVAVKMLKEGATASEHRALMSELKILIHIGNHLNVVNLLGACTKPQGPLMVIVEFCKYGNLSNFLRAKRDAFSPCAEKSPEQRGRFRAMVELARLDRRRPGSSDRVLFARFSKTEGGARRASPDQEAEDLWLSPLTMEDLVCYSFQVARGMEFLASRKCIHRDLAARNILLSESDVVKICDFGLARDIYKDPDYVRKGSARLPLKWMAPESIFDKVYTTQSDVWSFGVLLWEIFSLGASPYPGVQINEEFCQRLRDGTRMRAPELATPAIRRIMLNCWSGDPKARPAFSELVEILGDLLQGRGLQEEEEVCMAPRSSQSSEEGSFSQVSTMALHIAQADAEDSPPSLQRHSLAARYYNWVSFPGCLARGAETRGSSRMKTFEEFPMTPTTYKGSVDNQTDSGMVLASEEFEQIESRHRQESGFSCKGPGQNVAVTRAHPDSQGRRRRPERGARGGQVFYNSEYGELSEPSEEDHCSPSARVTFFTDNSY

[17] = molecular target: Vascular endothelial growth factor receptor 3 (Homo sapiens) (UniProt P35916); conditions: at 1 µM
[18] = molecular target: Macrophage colony-stimulating factor 1 receptor (Homo sapiens) (UniProt P07333); conditions: at 0.1 µM
Macrophage colony-stimulating factor 1 receptor (Homo sapiens), sequence (P07333 whole entry): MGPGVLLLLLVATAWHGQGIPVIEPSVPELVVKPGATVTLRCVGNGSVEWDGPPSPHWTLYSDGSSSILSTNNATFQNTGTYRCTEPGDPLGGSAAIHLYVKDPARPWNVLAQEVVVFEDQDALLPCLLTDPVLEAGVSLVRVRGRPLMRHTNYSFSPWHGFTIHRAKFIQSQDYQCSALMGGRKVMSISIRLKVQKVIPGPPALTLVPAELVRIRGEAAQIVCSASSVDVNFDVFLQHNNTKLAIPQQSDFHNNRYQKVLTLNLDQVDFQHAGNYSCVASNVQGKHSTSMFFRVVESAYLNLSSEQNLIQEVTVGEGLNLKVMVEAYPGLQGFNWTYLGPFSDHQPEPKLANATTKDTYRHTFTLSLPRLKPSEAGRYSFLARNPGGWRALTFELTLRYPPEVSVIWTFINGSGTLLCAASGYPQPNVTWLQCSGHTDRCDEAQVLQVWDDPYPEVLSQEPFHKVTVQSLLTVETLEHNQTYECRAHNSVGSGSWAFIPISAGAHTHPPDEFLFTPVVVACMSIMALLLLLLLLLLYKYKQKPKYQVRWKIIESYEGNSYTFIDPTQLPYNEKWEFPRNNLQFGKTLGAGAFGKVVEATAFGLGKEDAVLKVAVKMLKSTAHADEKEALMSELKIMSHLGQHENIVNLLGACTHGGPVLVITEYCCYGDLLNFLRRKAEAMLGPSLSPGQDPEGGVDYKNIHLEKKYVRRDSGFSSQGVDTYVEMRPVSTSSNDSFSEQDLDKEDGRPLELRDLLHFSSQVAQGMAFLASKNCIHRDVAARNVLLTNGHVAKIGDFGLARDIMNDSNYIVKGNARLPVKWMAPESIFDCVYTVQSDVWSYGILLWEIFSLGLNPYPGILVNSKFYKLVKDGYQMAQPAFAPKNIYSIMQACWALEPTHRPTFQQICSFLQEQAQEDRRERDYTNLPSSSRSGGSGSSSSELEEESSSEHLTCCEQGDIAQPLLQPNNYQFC

[19] = molecular target: Macrophage colony-stimulating factor 1 receptor (Homo sapiens) (UniProt P07333); conditions: at 1 µM
[20] = molecular target: Tyrosine-protein kinase Fyn (Homo sapiens) (UniProt P06241); conditions: at 0.1 µM
Tyrosine-protein kinase Fyn (Homo sapiens), sequence (P06241 2-537 limits assumed): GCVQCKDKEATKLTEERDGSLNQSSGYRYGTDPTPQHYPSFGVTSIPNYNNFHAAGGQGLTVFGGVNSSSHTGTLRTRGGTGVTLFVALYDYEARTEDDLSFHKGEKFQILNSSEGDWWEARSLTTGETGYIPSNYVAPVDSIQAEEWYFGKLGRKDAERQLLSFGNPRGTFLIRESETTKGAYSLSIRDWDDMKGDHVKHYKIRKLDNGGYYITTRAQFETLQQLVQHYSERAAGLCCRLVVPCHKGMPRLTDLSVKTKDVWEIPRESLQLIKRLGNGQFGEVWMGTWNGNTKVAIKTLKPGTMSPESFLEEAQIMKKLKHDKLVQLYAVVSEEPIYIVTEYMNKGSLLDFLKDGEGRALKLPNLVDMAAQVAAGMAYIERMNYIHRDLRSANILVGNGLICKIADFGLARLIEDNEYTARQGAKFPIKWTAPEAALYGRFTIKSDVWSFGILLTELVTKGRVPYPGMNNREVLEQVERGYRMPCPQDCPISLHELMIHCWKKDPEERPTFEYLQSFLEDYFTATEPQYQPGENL

SMILES	inhibition [1]	inhibition [2]	inhibition [3]	inhibition [4]	inhibition [5]	inhibition [6]	inhibition [7]	inhibition [8]	inhibition [9]	inhibition [10]	inhibition [11]	inhibition [12]	inhibition [13]	inhibition [14]	inhibition [15]	inhibition [16]	inhibition [17]	inhibition [18]	inhibition [19]	inhibition [20]
Cc1ccc2c(c1)/C(=N/Nc1ccc(S(N)(=O)=O)cc1)C(=O)N2	-2.89%	-0.29%	1.65%	0.94%	0.07%	-2.33%	-1.82%	2.58%	2.3%	2%	4.02%	0.67%	1.12%	7.53%	10.8%	2.09%	14.6%	2.64%	16.7%	1.22%
c1ccc(Cc2nc3ccc(Nc4ncnc5ccccc45)cc3[nH]2)cc1	4.77%	0.8%	6.65%	4.56%	2.85%	3.06%	4.77%	3.7%	3.14%	7.36%	1.93%	2.22%	1.76%	5.97%	5.06%	0.79%	2.3%	4.66%	5.24%	1.56%
